The values below come from PubChem BioAssay (NCI).

About 83,000 compounds went through this panel and 20% of them were active in at least one assay; those are over-represented in the sample as a whole.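 Single-dose data. Exposure time 48 hours. Values below 10 considered active.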 A number with no mark means an inactive call. Calls of active or inactive are those of the source.

The test system of the first assay is OVCAR-3 ovarian. The assay can be described thus: NCI-60 one-dose screen, 48 h (100 = growth as untreated, 0 = no growth, -100 = all killed). The following applies: 10 µM.
Consider `Cc1ccc(NCC(=O)Nn2c(COc3ccccc3)nc3ccccc3c2=O)cc1`, for which the growth is 75.4%.

Take `CO[C@@H]1CSSC1Cn1nc(-c2ccc(Oc3ccccc3)cc2)c2c(N)ncnc21` (stereo partly specified): the growth was 56%.

For `COc1cc(Cn2c(C(F)(F)F)cc3c(Cl)ncnc32)ccn1`, the growth is -52.4% (active).

Take `COc1ccc(/C(C)=N/N=C2C(=O)N(C)c3ccc(Br)cc32)cc1S(N)(=O)=O`: the growth is 69.6%.

On to `N#Cc1c(-c2ccc(F)cc2)nc(SCc2ccc(F)cc2)nc1N1CCOCC1`, for which the growth is 75.2%.

Regarding `S=c1nc(-c2ccccc2)cc(-c2cc3ccccc3nc2Cl)[nH]1`, the growth was 76.7%.

Take `C=C(C)[C@@H]1CC[C@]2(C(=O)OC)CC[C@]3(C)[C@H](CC[C@@H]4[C@@]5(C)CC[C@H](N)C(C)(C)[C@@H]5CC[C@]43C)[C@@H]12`: the growth was -78.1% (active).

For `O=C(c1ccc(O)cc1)C1[C@H](c2ccccc2Br)[C@@H](c2ccccc2)NC12C(=O)Nc1ccc(Cl)cc12` (stereo partly specified), the growth was -46.2% (active).

Turning to `CC[C@@]1(O)C(=O)OCc2c1cc1n(c2=O)Cc2c-1nc1cc(F)c(C)c3c1c2[C@@H](N)CC3`, the growth was -17.8% (active).

Another assay relates to HS 578T breast. Described as above. The following applies: 10 µM.
Take `CC(=O)Nc1nc(-c2ccc(N3CCN(C)CC3)c(NS(=O)(=O)c3cccc4c(N(C)C)cccc34)c2)cs1`: the growth is 41%.

Turning to `CN1CCN(Cc2ccc(C(=O)Nc3cccc(Nc4ccc5cc(O)ccc5n4)c3)cc2C(F)(F)F)CC1`, the growth was -2.79% (active).

`O=C(c1ccc(O)cc1)C1[C@H](c2ccccc2Br)[C@@H](c2ccccc2)NC12C(=O)Nc1ccc(Br)cc12` (stereo partly specified): the growth was 58.5%.

As for `Brc1ccc(/C=N/Nc2ncnc3sc4c(c23)CCN(Cc2ccccc2)C4)cc1`, the growth is 48.3%.

For the molecule `O=C(c1ccc(O)cc1)C1[C@H](c2ccc(Br)cc2)[C@@H](c2ccccc2)NC12C(=O)Nc1ccccc12` (stereo partly specified), the growth was 28.5%.

On to `O=c1[nH][nH]c(Nc2ccccc2)c1N=Nc1ccc(F)cc1`, for which the growth is 65.2%.

For `Cc1ccc(-c2nc3ccc(C(=O)N=Nc4c(O)[nH]c5ccc(Cl)cc45)cc3[nH]2)cc1`, the growth was -0.441% (active).

Consider `COc1ccc(C(=O)Nc2ccc(-c3ccc4c(c3)NC(=O)/C4=C\c3ccc[nH]3)cc2)cc1`, for which the growth is -0.0796% (active).

With `CNCc1cccc2c1OCCCCCC[C@@](C)(O)CC1(CC1)S(=O)(=O)c1ccc(cc1)-c1cnc(N)c(n1)C(=O)N2`, the growth is -40.5% (active).

Turning to `COc1cccc2nc(Nc3ccc(F)c(NC(=O)c4ccc(CN5CCN(C)CC5)c(C(F)(F)F)c4)c3)ccc12`, the growth was 6.57% (active).

Consider `CCOC(=O)C1NN(c2ccc(S(N)(=O)=O)cc2)c2nc3nc(-c4cccs4)cc(-c4cccs4)c3c(=O)n21` (stereo unspecified), for which the growth is 8.11% (active).

For the molecule `O=C1Nc2cc(Cl)ccc2/C1=C/c1cccc(OCc2ccc(Br)cc2F)c1`, the growth is -10.1% (active).

`O=C(c1ccc(Cl)cc1)C1[C@H](c2ccccc2Br)[C@@H](c2ccccc2)NC12C(=O)Nc1ccc(Br)cc12` (stereo partly specified): the growth is 12%.

Regarding `O=c1[nH]n(C(=S)N/N=C/c2ccc(F)cc2)c(=O)c2ccccc12`, the growth is 91.6%.

Regarding `CC1(C)CC[C@]2(C(=O)O)CC[C@]3(C)C(=CC[C@@H]4[C@@]5(C)C/C(=C/c6ccncc6)[C@H](O)C(C)(C)[C@@H]5CC[C@]43C)[C@@H]2C1`, the growth was 52.7%.

For the molecule `CC1(C)CC[C@]23CC[C@]4(C)[C@H](CC[C@@H]5[C@@]6(C)CC[C@H](N)C(C)(C)[C@@H]6CC[C@]54C)[C@H]2[C@H]1OC3=O`, the growth was -62.2% (active).

In the case of `C#CCNC(=O)[C@]12CCC(C)(C)C[C@H]1C1=CC[C@@H]3[C@@](C)(CCC#N)[C@H](C(=C)C)CC[C@@]3(C)[C@]1(C)CC2`, the growth was 79.4%.

Consider `COC1CC(Cn2cc(COc3ccc4ccc(=O)oc4c3)nn2)C(OCc2ccccc2)C(OCc2ccccc2)C1OCc1ccccc1` (stereo unspecified), for which the growth was 109%.

With `Cc1cccc2cc(-c3cc(-c4ccccc4)nc(=O)[nH]3)c(Cl)nc12`, the growth is 89.8%.

`Cc1ccc(CSc2nc(-c3ccc(F)cc3)c(C#N)c(=O)[nH]2)cc1`: the growth was 105%.

Turning to `O=C1Nc2cc(-c3ccc(NC(=O)c4cccc([N+](=O)[O-])c4)cc3)ccc2/C1=C/c1ccc[nH]1`, the growth is 108%.

With `C=C(C)[C@@H]1CC[C@]2(COP(=O)(OCC)OCC)CC[C@]3(C)[C@H](CC[C@@H]4[C@@](C)(CCCN)[C@H](C(=C)C)CC[C@]43C)[C@@H]12`, the growth was 31.3%.
